Results on 35 compounds are retold here after PubChem BioAssay.

This experiment is described as follows: JC-1 mitochondrial potential readout, lung cancer cells – cell-based, A549, JC-1 fluorescence, basal, 24 h, 100 nL, profiling panel (AID 1138).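 Further: A549 lung adenocarcinoma cells under basal conditions with no added stimulus; test concentration not given here.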 To be noted: higher = more signal.
Regarding `CC[C@H]1C2=C3C(CC[C@H]4C(OCc5ccc(F)cc5C(F)(F)F)OC[C@](C)([C@@H]34)N(C(=O)OC(C)(C)C)C2)C(COC)C1COC` (stereo not given in full), the z-score amounted to 0.767.
The result for `CC(C)N1C(=O)C[C@@](C(=O)NCCCN(C)C)(c2ccc([N+](=O)[O-])cc2)[C@H]1c1ccc(CO)cc1` reads -0.488; that for `NC(=O)NCC#Cc1ccc2c(c1)[C@]1(C(=O)N2)[C@H](C(=O)NC[C@H](O)c2ccccc2)[C@H]2C(=O)O[C@H](c3ccccc3)[C@H](c3ccccc3)N2[C@@H]1c1ccc(OCCO)cc1`, -0.303.
The result for `Cc1ccccc1C(O)C1C=CC2C(=O)N(C)C(=O)C2N1N(c1ccccc1)c1ccccc1` (stereo not given) reads 0.429; that for `C=CCC(OC(C)=O)[C@@H]1[C@@H](N(Cc2cc3ccccc3o2)C(=O)c2ccc(C)cc2)c2cc(OCCCO)ccc2N1C(=O)Cc1ccc(OC)cc1` (stereo not given in full), 1.33.
The value for `COC(=O)C1=CC(CCCO)=CC(C2CC2)N(C)C=C1C(=O)OC` (stereo not given) was 0.511; that for `COc1cc2c(cc1OC)CN(C(=O)[C@@H]1[C@H]3C(=O)O[C@H](c4ccccc4)[C@H](c4ccccc4)N3[C@H](c3ccc(OCCO)cc3)[C@@]13C(=O)Nc1ccc(C#CC4(O)CCCCCC4)cc13)CC2` was -0.989.
`COc1cc(OC)c(C(O)C2C=CC3C(=O)N(c4ccccc4)C(=O)C3N2Nc2ccccc2)cc1Br` (stereo not given) displayed a z-score of -0.267.
The value for `COc1ccc([Si](C)(C)[C@@H]2[C@@H](CC(=O)N(CCO)Cc3ccccc3)O[C@]3(C(=O)N(Cc4cccc(N5C(=O)c6cccc7cccc5c67)c4)c4ccccc43)[C@H]2C)cc1` was -0.538.
The result for `COC(=O)c1c2oc(c1C(=O)OC)C(=O)N(C)Cc1cn(nn1)C[C@H](Cc1ccccc1)NC(=O)N[C@H](CO)CC2` reads -0.209.
Compound `O=C(CS)NCCCCCCNC(=O)[C@H]1C[C@H]2C(=O)N[C@@H](Cc3ccccc3)C(=O)N2[C@H]1c1ccc(O)cc1` displayed a z-score of -1.61.
The result for `O=C1C2C=CC(C(O)c3ccccc3)N(Nc3ccccc3F)C2C(=O)N1c1ccccc1` (stereo not given) reads 0.462; that for `CC(C)(C)N1CC=CC23O[C@@H]4C=CCOC(=O)[C@@H]4[C@H]2C(=O)N(CCCCCCO)[C@@H]3C1=O` (stereo not given in full), -0.12; that for `CCCCO[C@H]1C[C@H]2C(I)=C[C@@H]1C(=O)[C@]21CO1`, 0.258.
The result for `C=CCOC(=O)[C@H]1[C@@H]2C(=O)O[C@@H](c3ccccc3)[C@@H](c3ccccc3)N2[C@@H](c2ccc(OCCOC(=O)[C@@H]3C[C@@H]4C(=O)N5CCC[C@H]5C(=O)N4[C@@H]3c3ccc(O)cc3)cc2)[C@]12C(=O)Nc1ccc(I)cc12` reads -1.28; that for `C=CCOC(=O)[C@H]1[C@@H]2C(=O)O[C@@H](c3ccccc3)[C@@H](c3ccccc3)N2[C@@H](c2ccc(OCCOC(=O)[C@H]3C[C@H]4C(=O)N[C@@H](CCCCNC(C)=O)C(=O)N4[C@H]3c3ccc(O)cc3)cc2)[C@]12C(=O)Nc1ccccc12`, -1.16; that for `CCOc1cc(C(O)C2C=CC3C(=O)N(C)C(=O)C3N2Nc2ccccc2)ccc1O` (stereo not given), -0.203.
`C#CCN([C@@H](Cc1ccc(O)cc1)C(=O)OC)[C@@H](/C=C/C1CC1)[C@H](O)Cc1ccccc1` came in with a z-score of -1.6.
The value for `O=c1n(-c2ccccc2)c(=O)n2n1CC(COc1ccccc1)=C([C@H](O)CCc1ccccc1)[C@@H]2CO` was 0.77; that for `CC(=O)NCCCC[C@@H]1NC(=O)[C@H]2C[C@@H](C(=O)NCCCC[N+](C)(C)C)[C@@H](c3cccc(OCCO)c3)N2C1=O` was 0.584; that for `CN1C(=O)C2C=CC(C(O)c3ccccn3)N(N(c3ccccc3)c3ccccc3)C2C1=O` (stereo not given) was 0.613.
The result for `C[N+](C)(C)CCCCCCNC(=O)[C@H]1C[C@H]2C(=O)NCC(=O)N2[C@H]1c1ccc(O)cc1` reads -1; that for `CCCC[C@@H]1C[C@H]1[C@@H](NC(=O)c1cccs1)c1ccc(C(F)(F)F)cc1`, 0.503.
The result for `COc1ccc(CCN2C(=O)[C@@]3(Cc4ccccc42)c2ccccc2C(=O)N(Cc2ccccc2OC)[C@H]3c2ccc(CO)cc2)cc1` reads 0.132; that for `C[C@@H]1NC(=O)[C@@]23C(=O)N[C@@H](Cc4ccccc4)C2[C@H](C)[C@@]2(C)O[C@H]2C3/C=C/C/C=C\CNC(=O)[C@@H]2CCCN2C1=O` (stereo not given in full), 0.0238.
The compound `C=C(/C(=C/C[C@H](OC(C)=O)c1cccc(OCCO)c1)c1cnc2ccccc2c1)C(C)C` showed a z-score of 1.61.
The value for `[N-]=[N+]=NCc1ccccc1[C@H]1OC(c2ccc(OCCCO)cc2)=N[C@@]1(CCS(=O)(=O)c1ccccc1)C(=O)NCC(O)CO` (stereo not given in full) was -1.22; that for `Cc1cc(C)cc(N2C(=O)CSC2c2cccc([N+](=O)[O-])c2)c1` (stereo not given) was 0.492; that for `COCCOC(=O)N1C(=O)[C@@]2(c3cc(C#CC4(O)CCCCCC4)ccc31)[C@H](c1ccc(O)cc1)N1[C@H](c3ccccc3)[C@H](c3ccccc3)OC(=O)[C@H]1[C@@H]2C(=O)NC[C@H](O)c1ccccc1` was -0.939.
The result for `COC(=O)c1cn(C[C@@H](Cc2ccccc2)NC(=O)N[C@H](CO)CCc2oc(C(C)=O)c(C(=O)OC)c2C(=O)OC)nn1` reads 0.642.
The value for `COC(=O)[C@@]1(Cc2ccccc2)[C@H]2c3cc(C(=O)N(C)C)n(Cc4c(CO)[nH]cc(C)c4=O)c3C[C@H]2CN1C(=O)c1ccccc1` was 0.238.
In the case of `CC(=O)NCCCC[C@@H]1NC(=O)[C@@H]2C[C@H](C(=O)NCCCC[N+](C)(C)C)[C@H](c3ccc(O)cc3)N2C1=O`, the z-score was -1.12.
In turn, `COc1ccc([Si](C)(C)[C@@H]2[C@@H](CC(=O)N3Cc4ccccc4C[C@H]3CO)O[C@]3(C(=O)N(C)c4ccccc43)[C@H]2C)cc1` registered a z-score of 0.0779.
The value for `COCCOC(=O)N1C(=O)[C@@]2(c3cc(C#CC4=CCCCC4)ccc31)[C@H](C(N)=O)[C@H]1C(=O)O[C@H](c3ccccc3)[C@H](c3ccccc3)N1[C@@H]2c1ccccc1OCCO` was -1.89; that for `COC(=O)[C@@]1(Cc2ccc(OC)cc2)[C@@H]2C(=CC(=O)[C@H]2CC(=O)C(=O)N(C)C)CN1C(=O)c1ccccc1` was 0.437.
